Results reported in the OligoGym collection.

Target: TRIM23
Assay: pooled miR-30 sensor sort-seq; sequence = guide strand
Details: shRNA
Note: reference of the scale not given here.

Row | Sequence | sensor-assay potency score (higher = more potent)
1 | TATCTAAAATTGATGCTCGGAT | -0.778
2 | TTAATTTGTGTTTTCCACCTAC | 0.335
3 | TTTGTTAGCAAAAATCAGGAGC | -0.0645
4 | ATCAACAACACTTAGAGCCATT | -1.25
5 | TACTGAATGCTTGTGACCCTGG | 0.0097
6 | TAGTAGTTTTTCCAGCACCATC | -1.64

Target: TRIM25
Assay: as above
Details: shRNA

Row | Sequence | sensor-assay potency score (higher = more potent)
7 | TTGAGAGATGTTGAGTTCGGAT | -0.803
8 | TATAGCACTCTGACAGAGCCAC | -0.415
9 | TTGTTTTAAATCCACTAACTGT | -0.521
10 | TTGAGTTCGGATGTGAGCTGGT | 0.643
11 | TAAATGGTGTCAAACTTGCTGT | -0.555
12 | TTGTTGTAGCTGCTCCACCTTT | -0.889
13 | TTTCCGTGTATTCTTGTTGTAG | -0.308
14 | TTTAATGTAATACTCCAGGAGC | -0.733
15 | TTGAGGTCTATGGTGCTCTGGT | -0.448
16 | TTGTGCTGGGAACATTTGCGGC | -1.66
17 | TTTATCTTCCTTGTCGAGGTGG | 0.408
18 | TAAATCCACTAACTGTTCCGGG | -0.339
